Where a name gives a salt, the structure may show the parent alone.
Key:
Test in all cases: Euclidean distance of Cell Painting phenotypic profile (signed KS, 77 features) to DMSO centroid (dimensionless distance); 5 or 10 uM (library dependent); higher = stronger phenotypic change vs DMSO (phenoactivity)
Conditions in all cases: 48 h
[1] = test system: 786-O
Procedure, shortened: (§1)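 Five cancer lines and a healthy fibroblast line received library compounds at 10 or 5 uM (library-dependent, 0.1% DMSO final) for 48 h. Stained cells were imaged confocally at 20X (9 fields/well). Harmony extracted 77 features, each scored as a signed Kolmogorov-Smirnov statistic against same-plate vehicle wells. Profiles were plate-position corrected, correlation-weighted and replicate-averaged at the top dose. Phenoactivity is the Euclidean distance from each profile to the median vehicle profile.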

[2] = test system: A549
Procedure, shortened: as §1

[3] = test system: DU145
Procedure, shortened: as §1

[4] = test system: FB
Procedure, shortened: as §1

[5] = test system: HEPG2
Procedure, shortened: as §1

[6] = test system: OVCAR4
Procedure, shortened: as §1

Row | Compound | Euclidean distance [1] | Euclidean distance [2] | Euclidean distance [3] | Euclidean distance [4] | Euclidean distance [5] | Euclidean distance [6]
1 | O=C(c1ccc(NS(=O)(=O)c2cccc3cccnc23)cc1)N1CCN(CC2CC2)CC1 [Mitapivat] | 1.26 | 0.913 | 1.1 | 1.04 | 1.09 | 1.47
2 | c1ccc(-c2nn3c(c2-c2ccnc4cc(OCCN5CCOCC5)ccc24)CCC3)nc1 | 1.44 | 0.959 | 1.42 | 1.75 | 1.45 | 0.876
3 | COc1nc(C)nc(Cl)c1NC1=NCCN1 [Moxonidine] | 1.15 | 0.652 | 1.39 | 0.879 | 2.14 | 1.43
4 | C[C@@H](NCCCc1cccc(C(F)(F)F)c1)c1cccc2ccccc12 [Cinacalcet HCl] | 1.32 | 1.57 | 1.89 | 1.06 | 1.85 | 1.42
5 | c1ccc2c(c1)CCCC2C1=NCCN1 (stereo not drawn) [Tetryzoline] | 1.41 | 0.369 | 0.804 | 1.09 | 0.572 | 0.896
6 | O=C(O)C(Cc1c[nH]c2ccccc12)N1C(=O)c2ccccc2C1=O (stereo not drawn) | 0.991 | 0.979 | 0.681 | 0.852 | 0.417 | 0.641
7 | CN1C(=O)OC(C)(C)C1=O [Trimethadione] | 0.978 | 1.26 | 0.732 | 0.717 | 0.658 | 0.721
8 | CC(=O)O[C@]1(C(C)=O)CC[C@H]2[C@@H]3C[C@H](C)C4=CC(=O)CC[C@]4(C)[C@H]3CC[C@@]21C [Medroxyprogesterone acetate] | 1.02 | 1.4 | 1.65 | 1.31 | 1 | 1.06
9 | CN(C)/N=N/c1[nH]cnc1C(N)=O [Dacarbazine] | 1.42 | 0.981 | 1.94 | 1.25 | 2.73 | 0.871
10 | COc1cc2c(cc1OC)[C@@H](Cc1cc(OC)c(OC)c(OC)c1)[N+](C)(CCCOC(=O)CC/C=C/CCC(=O)OCCC[N+]1(C)CCc3cc(OC)c(OC)cc3[C@H]1Cc1cc(OC)c(OC)c(OC)c1)CC2 (stereo partly drawn) [Mivacurium chloride] | 0.861 | 1 | 0.929 | 1.3 | 0.442 | 1.25
11 | Nc1cc(C(F)(F)F)c(-c2cc(N3CCOCC3)nc(N3CCOCC3)n2)cn1 [Buparlisib (BKM120. NVP-BKM120)] | 2.55 | 3.38 | 2.88 | 2.98 | 2.83 | 3.29
12 | Cc1cc(Nc2ncnc3ccc(NC4=NC(C)(C)CO4)cc23)ccc1Oc1ccn2ncnc2c1 [Irbinitinib (ARRY-380. ONT-380)] | 1.56 | 1.62 | 1.3 | 1.15 | 1.12 | 1.29
13 | CO[C@@]1(NC(=O)Cc2cccs2)C(=O)N2C(C(=O)O)=C(COC(N)=O)CS[C@@H]21 [Cefoxitin] | 0.82 | 0.39 | 0.617 | 0.482 | 0.307 | 1.03
14 | Nc1nc(F)nc2c1ncn2[C@@H]1O[C@H](COP(=O)(O)O)[C@@H](O)[C@@H]1O [Fludarabine Phosphate] | 2.13 | 2.48 | 1.94 | 3.2 | 1.57 | 2.98
15 | NC1(Cc2ccc(Cl)cc2)CCN(c2ncnc3[nH]ccc23)CC1 | 1.5 | 1.13 | 1.5 | 1.39 | 1.17 | 1.39
16 | CC(C)(C)C(O)/C=C/c1ccc2c(c1)OCO2 (stereo not drawn) [Stiripentol] | 0.796 | 0.894 | 1.07 | 0.983 | 0.456 | 0.801
17 | O=C1[C@H](Cc2ccc(O)cc2)N2C(=O)CCN(C(=O)NCc3ccccc3)[C@H]2CN1Cc1cccc2ccccc12 | 2.87 | 2.53 | 1.39 | 3.88 | 1.43 | 2.09
18 | Cn1c(=O)cc(N2CCC[C@@H](N)C2)n(Cc2cc(F)ccc2C#N)c1=O [Trelagliptin] | 0.94 | 0.495 | 0.985 | 0.998 | 0.668 | 0.953
19 | CO[C@H]1O[C@@H]2O[C@@]3(C)CC[C@H]4[C@H](C)CC[C@@H]([C@H]1C)[C@@]24OO3 [Artemether] | 1.43 | 1.11 | 0.712 | 1.28 | 0.672 | 1.26
20 | Nc1ccc(S(=O)(=O)Nc2ncccn2)cc1 [Sodium sulfadiazine] | 1.29 | 0.966 | 1.5 | 1.52 | 0.727 | 1.12
21 | COc1cc(O)c2c(c1)C(=O)c1cc(C)cc(O)c1C2=O [Rheochrysidin] | 1.23 | 0.528 | 1.42 | 0.862 | 4.92 | 1.29
22 | CCCCCCCCN=c1ccn(CCCCCCCCCCn2ccc(=NCCCCCCCC)cc2)cc1 [Octenidine Dihydrochloride] | 6.46 | 4.73 | 6.38 | 6.45 | 4.62 | 6.71
23 | O=S(=O)(O)CCS [Mesna] | 0.758 | 0.755 | 0.968 | 0.772 | 2.1 | 1.22

Reference: the supplement of paper PMC10127200
